Only some compounds are listed: those with a hit (about 27% of all), similar ones and a draw of the others.
CYP2C19 inhib: human CYP2C19 inhibition | P33261 | CYP2C19 Supersomes, luciferin-H EGE luminescence, 30 min | inhibition, % at 5 µM | actives 21% (n = 96,000);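 active means CYP2C19 inhibition above a set limit at 5 µM in the primary screen, cut at about 50% in these data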;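 further: plate controls were negative control wells for no effect and 2.5 mM tranylcypromine positive control for full effect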
Target sequence (P33261 whole entry, looked up): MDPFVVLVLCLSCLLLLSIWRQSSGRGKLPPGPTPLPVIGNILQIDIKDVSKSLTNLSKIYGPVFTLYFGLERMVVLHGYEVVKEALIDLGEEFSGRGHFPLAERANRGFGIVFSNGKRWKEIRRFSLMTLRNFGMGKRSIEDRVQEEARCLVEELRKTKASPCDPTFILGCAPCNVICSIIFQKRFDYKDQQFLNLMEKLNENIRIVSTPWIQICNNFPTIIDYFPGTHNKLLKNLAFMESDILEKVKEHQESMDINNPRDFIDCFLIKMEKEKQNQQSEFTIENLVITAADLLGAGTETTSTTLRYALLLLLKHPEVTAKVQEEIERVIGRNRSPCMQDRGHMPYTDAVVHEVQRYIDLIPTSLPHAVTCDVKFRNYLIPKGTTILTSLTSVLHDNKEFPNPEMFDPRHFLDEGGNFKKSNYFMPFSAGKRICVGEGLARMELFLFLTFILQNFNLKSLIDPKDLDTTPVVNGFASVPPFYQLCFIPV
sEH inh: inhibitors of human soluble epoxide hydrolase. actives 0.34% (n = 91,000). AID 707. inhibition, % at 2 µM. recombinant human sEH enzymatic activity assay; in the data active means inhibition above about 80%
sEH activator: increases human soluble epoxide hydrolase activity | P34913 | purified human sEH enzymatic activity, activator screen | activation, % at 2 µM | actives 0.04% (n = 91,000) | AID 717; in the data active means activation above about 37%
CYP2C9 inh: blocks human cytochrome P450 2C9 | P11712 | CYP2C9 Supersomes, luciferin-H conversion, luminescence | inhibition, % at 5 µM | actives 20% (n = 96,000);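 active means blocking of liver enzyme CYP2C9 beyond about 50% at 5 µM, limit read from the data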
CYP2C19 act: increases human CYP2C19 enzyme activity; recombinant CYP2C19, luciferin-H EGE luminescence; hits give high values; 0 = fully inhibited enzyme, 1 = untreated enzyme; activation factor at 5 µM; 96,000 tested, under 10 active; AID 1025;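 active means activation factor of at least 2 at 5 µM in the primary screen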;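 further: 0 = wells with 2.5 mM tranylcypromine and 1 = vehicle-only wells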
CYP2C9 act: activators of human CYP2C9; AID 1024; P11712; activation factor at 5 µM; actives 1.4% (n = 96,000); recombinant CYP2C9, luciferin-H conversion, luminescence; hits give high values; factor 1 = untreated enzyme, 0 = blocked;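 active means activation factor of 2 or more for CYP2C9 at a 5 µM dose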;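 further: 0 = sulfaphenazole-blocked wells and 1 = vehicle-only wells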
An asterisk follows results filed as active; · = not tested or not shown.

SMILES	CYP2C19 inhib	sEH inh	sEH activator	CYP2C9 inh	CYP2C19 act	CYP2C9 act
Cc1cc(C(=O)CSc2nnc(-c3ccc(F)cc3)o2)c(C)n1CC1COc2ccccc2O1 (stereo unspecified)	45	17	-14	54*	0.5	0.5
O=C(NCc1cccnc1)NC1(C(F)(F)F)Oc2ccc(Cl)cc2O1 (stereo unspecified)	91*	-3	0	58*	0.1	0.4
COc1ccc(Cc2nnc(NC(=O)Cn3cnc4c3c(=O)n(C)c(=O)n4C)s2)cc1	·	15	-13	·	·	·
CCOC(=O)c1cnc2ccc(OCC)cc2c1N1CCN(c2ccccc2OC)CC1	77*	8	-5	94*	0.2	0.1
CCc1c(C)nc(N)n2c(SCC(=O)N3CCCC(C)C3)nnc12 (stereo unspecified)	8	-1	3	-20	0.9	1.2
Cc1sc2nc(CN3CCN(S(=O)(=O)c4cccc5nonc45)CC3)[nH]c(=O)c2c1C	-6	5	-6	1	1.1	1
C=CCNS(=O)(=O)c1ccc(OCC(=O)OC)cc1	70*	0	-3	71*	0.3	0.3
CCOC(=O)c1[nH]c(C)c(C(=O)Nc2cc(Cl)ccc2C)c1C	-1	·	·	-104	1	2*
COC(=O)Cn1c(=O)c2c(nc(Br)n2CC(=O)OC)n(C)c1=O	0	7	-5	-6	1	1.1
COc1ccc(N2C(C(C)=O)=NN(c3ccccc3)C2c2cccs2)cc1 (stereo unspecified)	43	-24	21	56*	0.6	0.4
Cc1cccc(N(CC(=O)NC2CCCCC2)C(=O)c2c(C)noc2C)c1	2	-3	4	32	1	0.7
Cc1cc(=O)c2cc(Br)ccc2[nH]1	23	-8	10	52*	0.8	0.5
C=CCc1ccccc1OCCCCN1CCCC1	6	·	·	-11	0.9	1.1
CCN(CC)c1ccc(CN(C(=O)c2cc(OC)c(OC)c(OC)c2)C2CCS(=O)(=O)C2)cc1 (stereo unspecified)	34	15	-12	26	0.7	0.7
COC(=O)C(NC(C)=O)(Nc1ccccn1)C(F)(F)F (stereo unspecified)	12	9	-9	50*	0.9	0.5
CCOc1cc(C2CC(=O)Nc3cc(C)c(C)cc32)ccc1O (stereo unspecified)	87*	-1	-1	84*	0.1	0.2
O=C(NC1CCCCC1)c1sc(=S)n2c1[nH]c(=O)c1ccccc12	72*	5	-4	95*	0.3	0.1
C=CCSc1nnc(-c2ccncc2)n1-c1ccc(OCC)cc1	99*	0	2	54*	0	0.5
O=C(CCc1nc2ccccc2c(=O)[nH]1)N1CCN(C/C=C/c2ccccc2)CC1	33	-6	4	52*	0.7	0.5
CC(Sc1nnc(-c2cccs2)n1Cc1ccccc1)C(=O)NCc1ccc2c(c1)OCO2 (stereo unspecified)	48	10	-13	85*	0.5	0.2
CN=C1S/C(=C\c2cccn2-c2cccc(Br)c2)C(=O)N1C	·	10	-8	·	·	·
Cc1nc2ccccc2nc1OCC(=O)N1CCN(c2ccccc2)CC1	23	-4	4	-24	0.8	1.2
Nc1nc(SCC(=O)Nc2cc(-c3ccccc3)nn2-c2ccccc2)n[nH]1	94*	-8	7	60*	0.1	0.4
COc1ccc(CN(C2CCCC2)S(=O)(=O)c2ccc(-n3cnnn3)cc2)cc1OC	·	-3	1	·	·	·
CN(C)S(=O)(=O)c1ccc2oc(SCC(=O)NCC(F)(F)F)nc2c1	15	-20	19	11	0.9	0.9
SMILES	CYP2C19 inhib	sEH inh	sEH activator	CYP2C9 inh	CYP2C19 act	CYP2C9 act
O=C(CN(C(=O)CCC(=O)Nc1ccccn1)c1ccc2c(c1)OCO2)NCc1ccco1	49	-7	8	31	0.5	0.7
COc1ccc(S(=O)(=O)N(n2c(C)nnc2-n2nc(C)cc2C)S(=O)(=O)c2ccc(OC)cc2)cc1	·	2	-2	·	·	·
COc1ccc(-c2noc(C(C)n3nc(C)c([N+](=O)[O-])c3C)n2)cc1OC (stereo unspecified)	25	-5	6	59*	0.8	0.4
Cc1c(C#N)c2ccccc2n1CC(=O)NCc1cccnc1	71*	2	-2	54*	0.3	0.5
COc1ccc(N=C(N(C)C)P(=O)(N(C)C)N(C)C)cc1	8	3	-2	-8	0.9	1.1
CC(C)[C@H](NC(=O)c1ccccc1)C(=O)OCC(=O)N1CCc2ccccc2C1	-12	8	-6	-33	1.1	1.3

Source: PubChem BioAssay
